From PubChem BioAssay (Tox21) come the findings set out here.

Results filed as inconclusive are left out. The source made the active and inactive calls. The call rests on the fitted dose curve; in most records, active means well fitted cell-killing curve with a large enough effect in the repeat runs; inconclusive means weak or mixed curves, or effect the other way; inactive means flat fitted curve, though single readings scatter.

Test [1] can be described thus: cAMP Responsive Elements (CRE) small molecule antagonists, cell-based qHTS assay: qHTS cell viability counter screen (AID 2060913). Further: nearly all actives have a fitted effect of over 40% in size. To be noted: CRE-bla HEK293T viability, CellTiter-Glo luminescence, 5 h; series mostly up to 92.4 µM. The method in brief:
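HEK293T CRE-bla, 2,000 cells/well, 18 h preincubation; cpd in DMSO + NKH477 0.25 uM final, 3 h 37 C/5% CO2; LiveBLAzer 2 h RT, then CellTiter-Glo 30 min RT, luminescence.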
For orientation: In qHTS, concentration-response curves come from the screen itself.

A short description of test [2]: cAMP Responsive Elements (CRE) small molecule agonists, cell-based qHTS assay: qHTS cell viability counter screen (AID 2060914). Further: nearly all actives have a fitted effect of over 50% in size. Particulars: CRE-bla HEK293T viability, CellTiter-Glo luminescence, 5 h; series mostly up to 92.4 µM. The method in brief: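 Cells are seeded and incubated 18 h, treated with compounds in DMSO for 3 h, read for the bla reporter, then given CellTiter-Glo; luminescence is measured after 30 min at room temperature.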
Potency means the concentration at half of the fitted maximal effect.

Turning to `CCCCN(CCCC)C(=O)N(CCCC)CCCC`, the Potency result in test [1] and in test [2] was “inactive” throughout.
In the case of `CCCCOC(=O)c1ccccc1C(=O)OCC(CC)CCCC` (stereo not given), the Potency result in test [1] and in test [2] was “inactive” in each case.
Turning to `CCCCCCCCCC(C)=O`, the Potency entry in test [1] and in test [2] was “inactive” throughout.
In the case of `CCOc1ccc(NS(=O)(=O)c2ccc(N)cc2)nn1`, the Potency entry in test [1] and in test [2] was “inactive” each time.
Turning to `CCCCCCCC[N+](CCCCCCCC)(CCCCCCCC)CCCCCCCC`, the Potency in test [1] is 19.3 µM (active); in test [2] it was 30.6 µM (active).
Regarding `CCC(CC)(CC(=O)Nc1cccc(/C=C/c2nc(C3CCC3)cs2)c1)C(=O)O`, the Potency result in test [1] and in test [2] was “inactive” throughout.
For the compound `Nc1nc2ccc(OC(F)(F)F)cc2s1`, the Potency entry in test [1] and in test [2] was “inactive” each time.
For `CC(=O)OCC(=O)[C@H]1CC[C@H]2[C@@H]3CCC4=CC(=O)CC[C@]4(C)[C@H]3CC[C@]12C`, the Potency entry in test [1] and in test [2] was “inactive” in each case.
As for `Oc1ccccc1-c1nnco1`, the Potency result in test [1] and in test [2] was “inactive” in each case.
Take `CCCCc1ccc(N)cc1`: the Potency entry in test [1] and in test [2] was “inactive” throughout.
For `CCc1ccccc1O`, the Potency entry in test [1] and in test [2] was “inactive” in each case.
Consider `COc1ccc([N+](=O)[O-])cc1N`, for which the Potency result in test [1] and in test [2] was “inactive” each time.
Turning to `C[Si](Cl)(c1ccccc1)c1ccccc1`, the Potency result in test [1] and in test [2] was “inactive” each time.
Take `CCNc1cccc(C)c1`: the Potency result in test [1] and in test [2] was “inactive” each time.
As to `CCC(C)(C)C1CCC(=O)CC1`, the Potency entry in test [1] and in test [2] was “inactive” in each case.
`CC1(C)S[C@@H]2[C@H](NC(=O)Cc3ccccc3)C(=O)N2[C@H]1C(=O)O` (tested in a mixture with another compound): the Potency result in test [1] and in test [2] was “inactive” throughout.
Regarding `C=COCC(C)C`, the Potency result in test [1] and in test [2] was “inactive” each time.
In the case of `C=CC(=O)OCC1CCCO1` (stereo not given), the Potency result in test [1] and in test [2] was “inactive” each time.
For the compound `F[Si-2](F)(F)(F)(F)F`, the Potency entry in test [1] and in test [2] was “inactive” throughout.
Take `CCCCNC(=O)NS(=O)(=O)c1ccc(N)cc1`: the Potency entry in test [1] and in test [2] was “inactive” in each case.
For `CC#C[C@]1(O)CC[C@H]2[C@@H]3CCC4=CC(=O)CCC4=C3[C@@H](c3ccc(N(C)C)cc3)C[C@@]21C`, the Potency result in test [1] and in test [2] was “inactive” each time.
As for `ONc1ccccc1`, the Potency result in test [1] and in test [2] was “inactive” in each case.
Consider `C[C@]1(Cn2ccnn2)[C@H](C(=O)O)N2C(=O)C[C@H]2S1(=O)=O`, for which the Potency entry in test [1] and in test [2] was “inactive” in each case.
As for `CC1CCN(CCCC(=O)c2ccc(F)cc2)CC1`, the Potency result in test [1] and in test [2] was “inactive” throughout.
As for `CC(O)COC(C)(C)C` (stereo not given), the Potency entry in test [1] and in test [2] was “inactive” each time.
`O=C(Cl)c1cc(C(=O)Cl)cc(C(=O)Cl)c1`: the Potency entry in test [1] and in test [2] was “inactive” each time.
In the case of `CC1(C)Cc2cccc(N)c2O1`, the Potency result in test [1] and in test [2] was “inactive” each time.
Turning to `CC(C)CCOC(=O)c1ccccc1`, the Potency result in test [1] and in test [2] was “inactive” each time.
For `Cc1ccc(Cl)c(OCC(O)CNC(C)(C)C)c1` (stereo not given), the Potency entry in test [1] and in test [2] was “inactive” in each case.
For `CN(C)CCOCCN(C)CCO`, the Potency result in test [1] and in test [2] was “inactive” throughout.
In the case of `CCn1cc(C(=O)O)c(=O)c2cnc(N3CCNCC3)nc21`, the Potency result in test [1] and in test [2] was “inactive” each time.
Turning to `CN(C)CCCN1c2ccccc2CCc2ccccc21`, the Potency entry in test [1] and in test [2] was “inactive” each time.
For the compound `O=C(OCCCCCCOC(=O)c1ccccc1)c1ccccc1`, the Potency result in test [1] and in test [2] was “inactive” each time.
Turning to `CCOC(=O)c1ccc(O)c(O)c1`, the Potency result in test [1] and in test [2] was “inactive” each time.
Take `COc1ccc(C(=O)c2ccccc2)c(O)c1`: the Potency result in test [1] and in test [2] was “inactive” in each case.
Take `NNC(=O)OCc1ccccc1`: the Potency result in test [1] and in test [2] was “inactive” in each case.
Take `Nc1ccccc1[N+](=O)[O-]`: the Potency entry in test [1] and in test [2] was “inactive” throughout.
Regarding `CC(C)(C)N`, the Potency result in test [1] and in test [2] was “inactive” each time.
As to `CC(CO)(CO)[N+](=O)[O-]`, the Potency entry in test [1] and in test [2] was “inactive” each time.
Turning to `C[C@@H]1CC[C@H]2C(C)(C)[C@H]3C[C@@]12CC[C@@]3(C)O`, the Potency entry in test [1] and in test [2] was “inactive” throughout.
Turning to `C/C=C(C)/C=C/C=C(C)C`, the Potency result in test [1] and in test [2] was “inactive” throughout.
`c1ccc2c(c1)ccc1cc3c(ccc4ccccc43)cc12`: the Potency result in test [1] and in test [2] was “inactive” in each case.
As for `COC(=O)c1cc(S(N)(=O)=O)ccc1OC`, the Potency entry in test [1] and in test [2] was “inactive” throughout.
Take `CN(C)C/C=C(/c1ccc(Br)cc1)c1cccnc1`: the Potency entry in test [1] and in test [2] was “inactive” throughout.
For the compound `CCOc1ccc(NC(=O)OC(C)C)cc1OCC`, the Potency result in test [1] and in test [2] was “inactive” each time.
As to `COc1ccc(C(=O)c2ccc(OC)cc2O)c(O)c1`, the Potency result in test [1] and in test [2] was “inactive” each time.
For `C=CC(=O)CCCCC`, the Potency result in test [1] and in test [2] was “inactive” each time.
On to `ClC1=C(Cl)C1(Cl)Cl`, for which the Potency result in test [1] and in test [2] was “inactive” throughout.
Regarding `Cc1cc(C)cc([N+](=O)[O-])c1`, the Potency result in test [1] and in test [2] was “inactive” each time.
With `CCCCCC[C@@H](CCC)C(=O)O`, the Potency result in test [1] and in test [2] was “inactive” in each case.
For `CCCCCOC(C)=O`, the Potency result in test [1] and in test [2] was “inactive” each time.
Take `COc1ccccc1OCCNCC(O)COc1cccc2[nH]c3ccccc3c12` (stereo not given): the Potency entry in test [1] and in test [2] was “inactive” in each case.
As to `CC(=O)OCc1ccc2c(c1)OCO2`, the Potency entry in test [1] and in test [2] was “inactive” each time.
Consider `CCCC(=O)O[C@]1(C(=O)CC)CC[C@H]2[C@@H]3CCC4=CC(=O)CC[C@]4(C)[C@H]3[C@@H](O)C[C@@]21C`, for which the Potency entry in test [1] and in test [2] was “inactive” each time.
Take `O=C(O)c1cc(=O)c2c(OCC(O)COc3cccc4oc(C(=O)O)cc(=O)c34)cccc2o1`: the Potency entry in test [1] and in test [2] was “inactive” throughout.
